The source of these data is PubChem BioAssay AID2391 (Southern Research Specialized Biocontainment Screening …, 2010).

Screen size: about 310,000 compounds; about 410 (0.13%) were called active. Roughly 2% stayed inconclusive and do not appear here. The rule behind the calls is not given here. Only a sample is shown. Potency and affinity values are given separately.

The nature of this experiment: RSV antiviral activity via CPE protection, HEp-2 cells, primary 10 µM value included (AID 2391). The settings on record: RSV-induced CPE inhibition, at 10 µM, stronger effect = higher value.
Turning to `O=C(CSc1nccc(=O)[nH]1)c1ccccc1Br`, the CPE inhibition was 2.89% (inactive).
For `COc1ccc(C)cc1NC(=O)CSc1nnnn1C1CCCC1`, the CPE inhibition is 2.31% (inactive).
As to `Cc1cc(=O)[nH]c(NCc2ccc(Cl)cc2)n1`, the CPE inhibition was 0.3% (inactive).
`Cc1ccsc1C(=O)NNC(=O)C1C2C=CC(C2)C1C(=O)O` (centres undefined): the CPE inhibition is 0.87% (inactive).
`COc1ccc(OCc2nnc(SCC(=O)Nc3cccc(Cl)c3)o2)cc1`: the CPE inhibition is 2.31% (inactive).
On to `CSc1nnc(-c2sc3cc(Cl)ccc3c2Cl)n1C`, for which the CPE inhibition is 14% (inactive).
The same measure for `CCn1c(SC)nnc1-c1nnc(SC)n1CC`: 3.28% (inactive); for `O=C(Cn1nc(-c2ccccc2)c2ccccc2c1=O)Nc1ccc(F)cc1`: 2.89% (inactive).
Take `COc1ccc(CNC(=O)c2coc(=O)c3ccccc23)cc1`: the CPE inhibition was 5.17% (inactive).
Turning to `COc1ccc(CNC(=O)c2coc(=O)c3ccccc23)c(OC)c1`, the CPE inhibition is -0.36% (inactive).
As for `C#CCn1c(S(=O)(=O)Cc2ccccc2Cl)nc(-c2ccccc2)c1-c1ccccc1`, the CPE inhibition is -0.31% (inactive).
With `C#CCn1c(S(=O)(=O)Cc2ccc(OC)cc2)nc(-c2ccccc2)c1-c1ccccc1`, the CPE inhibition was 3.68% (inactive).
`Cc1cc([N+](=O)[O-])nn1CCCC(=O)O`: the CPE inhibition is 5.17% (inactive).
Turning to `CN(NC(=O)c1cccc(Cl)c1)c1nc(-c2ccccc2)nnc1C(F)(F)F`, the CPE inhibition was 3.22% (inactive).
Take `CCN(CC(=O)Nc1cc(Cl)ccc1C)C(=O)CCOc1ccc(C)cc1`: the CPE inhibition is 0.1% (inactive).
The same measure for `CCN(CC(=O)Nc1cc(Cl)ccc1C)C(=O)CSCc1c(C)noc1C`: 16.3% (inactive).
Take `COc1ccc(C(=O)NCC(=O)N/N=C/c2c(C)[nH]c3ccccc23)cc1`: the CPE inhibition is 6.54% (inactive).
As to `COc1cc(C(=O)NCC(=O)N/N=C/c2c(C)[nH]c3ccccc23)cc(OC)c1OC`, the CPE inhibition is 3.1% (inactive).
`CC(=O)c1ccc(N2CCN(C(=O)c3nn(Cc4ccccc4)c(=O)c4ccccc34)CC2)cc1`: the CPE inhibition is 5.5% (inactive).
Turning to `COc1ccc(NC(=O)Cn2nnc(-c3ccccc3NC(=O)c3ccco3)n2)cc1`, the CPE inhibition is 0.17% (inactive).
On to `COc1ccccc1NC(=O)c1sc2ncn(Cc3cccc4ccccc34)c(=O)c2c1C`, for which the CPE inhibition is 2.87% (inactive).
`COc1ccccc1N(CC(=O)Nc1ccc(F)c(F)c1)S(C)(=O)=O`: the CPE inhibition was 0.09% (inactive).
The same measure for `O=c1[nH]c(=O)n(C2OC(CO)C(O)C2O)cc1Br` (centres undefined): -0.14% (inactive).
With `Nc1ccn([C@@H]2O[C@H](CO)[C@@H](O)C2O)c(=O)n1` (some centres undefined), the CPE inhibition was -2.12% (inactive).
With `Nc1ccn([C@@H]2O[C@H](CO)[C@@H](O)[C@@H]2O)c(=O)n1`, the CPE inhibition was -0.64% (inactive).
For `O=c1ccn([C@@H]2O[C@H](CO)[C@@H](O)[C@H]2O)c(=O)[nH]1`, the CPE inhibition was -0.56% (inactive).
For `CCOc1ccccc1Nc1cc(C)nc2nnnn12`, the CPE inhibition is -1.74% (inactive).
As to `Cc1ccc(S(=O)(=O)[N-]c2nc3ccccc3nc2-n2cc[n+](CCC(C)C)c2)cc1`, the CPE inhibition is 0.13% (inactive).
Regarding `COc1cc(NC(=S)N2CCN(Cc3ccccc3)CC2)cc(OC)c1`, the CPE inhibition was 4.9% (inactive).
In the case of `Cc1cc(/C=C2/NC(=O)NC2=O)c(C)n1-c1ccccn1`, the CPE inhibition was 2.98% (inactive).
In the case of `Cc1cc(/C=C2/NC(=O)NC2=O)c(C)n1C`, the CPE inhibition is 3.8% (inactive).
As for `Cc1cccc(-n2c(C)cc(/C=C3\NC(=O)NC3=O)c2C)c1`, the CPE inhibition was 5.86% (inactive).
Take `Cc1cc(/C=C2/C(=O)NN(c3ccccc3)C2=O)c(C)n1-c1cccc(O)c1`: the CPE inhibition is 1.07% (inactive).
In the case of `Cc1cc(/C=C2\C(=O)NN(c3ccccc3)C2=O)c(C)n1-c1ccccc1O`, the CPE inhibition was -1.31% (inactive).
Regarding `Cc1cc(/C=C2/NC(=O)NC2=O)c(C)n1-c1ccncc1`, the CPE inhibition was 19.7% (inactive).
For the compound `O=C(NNC1=NS(=O)(=O)c2ccccc21)c1ccccc1Cl`, the CPE inhibition is 1.71% (inactive).
As to `CC(CC(=O)NC1CCCCC1)S(=O)(=O)c1ccc2c(c1)CCN2C(=O)C1CC1` (centres undefined), the CPE inhibition was 0.99% (inactive).
Take `CCC(=O)Nc1ccc(C(=O)CSc2nnc(-c3cccnc3)o2)cc1`: the CPE inhibition is -0.13% (inactive).
Regarding `COc1cc([N+](=O)[O-])ccc1NC(=O)CSc1ccccn1`, the CPE inhibition is 4.53% (inactive).
Turning to `O=C(Nc1ccc(O)c2c(=O)cc(-c3ccccc3Cl)oc12)c1cccc(Cl)c1`, the CPE inhibition was -0.66% (inactive).
For `CSc1cc(-c2ccc(Cl)cc2)c(C(=O)NN)s1`, the CPE inhibition is 0.87% (inactive).
With `COC(=O)c1nc(N)sc1C`, the CPE inhibition is 1.76% (inactive).
In the case of `COc1ccc(S(=O)(=O)N2CC(C(=O)O)Oc3ccc(CC(=O)O)cc32)cc1` (centres undefined), the CPE inhibition is 1.19% (inactive).
For the compound `O=C(Nc1ccc(N2CCOCC2)c(Cl)c1)c1cccnc1`, the CPE inhibition was 4.29% (inactive).
As to `O=C(Nc1ccc(N2CCCC2)c(Cl)c1)c1cccnc1`, the CPE inhibition was 5.52% (inactive).
On to `O=C(CSc1nnc2ccccn12)NC(=O)NC1CCCC1`, for which the CPE inhibition is 0.11% (inactive).
The figure for `COc1cccc(OC)c1C(=O)Nc1ccc(C)cc1C(=O)c1ccccc1` is 6.46% (inactive); for `Cc1nc(CCNS(=O)(=O)c2cccnc2)cs1` it is -0.89% (inactive); for `COc1ccc(NC(=O)c2cn(-c3ccccc3)nc2-c2cc3ccccc3o2)cc1` it is 14.1% (inactive).
Consider `O=C(Nc1ccc([N+](=O)[O-])cc1)c1cn(-c2ccccc2)nc1-c1cc2ccccc2o1`, for which the CPE inhibition is 0.46% (inactive).
Turning to `COc1cc(C=O)ccc1OCc1cccc(Br)c1`, the CPE inhibition is 1.17% (inactive).
Take `CC(=O)Nc1cccc(NC(=O)c2cccc(S(=O)(=O)N3CCN(Cc4ccccc4)CC3)c2)c1`: the CPE inhibition is 1.07% (inactive).
As for `O=C(Nc1ccc2c(c1)OCO2)[C@@H]1[C@@H]2C(=O)N(C3CCCCC3)C(=O)[C@@H]2C2c3ccccc3C=CN21` (some centres undefined), the CPE inhibition was 2.62% (inactive).
Take `COc1ccc(C(C[N+](=O)[O-])c2c(-c3ccccc3)cc3ccccn23)cc1` (centres undefined): the CPE inhibition is 7.08% (inactive).
On to `COc1ccc(C(C[N+](=O)[O-])c2c(C)cc3ccccn23)c(OC)c1` (centres undefined), for which the CPE inhibition was 3.91% (inactive).
`COC(=O)CSc1nc2ccc(NC(=O)CSc3nnnn3Cc3ccccc3)cc2s1`: the CPE inhibition is 1.43% (inactive).
Regarding `COc1ccccc1OCCOCCOc1c(C)cc(C)cc1Br`, the CPE inhibition is 1.97% (inactive).
For the compound `CCOc1ccccc1CNC(=O)c1cc2occc2n1C`, the CPE inhibition was 2.63% (inactive).
For `COc1ccccc1CNC(=O)c1oc2ccccc2c1C`, the CPE inhibition was 1.89% (inactive).
As for `CCOc1ccccc1CNC(=O)c1cn(C)c(=O)c2c1c1ccccc1n2C`, the CPE inhibition is 6.47% (inactive).
In the case of `CCOc1ccccc1CNC(=O)c1c([N+](=O)[O-])c(C)nn1C`, the CPE inhibition was 0.22% (inactive).
The figure for `CCOc1ccccc1CNC(=O)Cn1c(=O)oc2ccccc21` is -0.15% (inactive).
In the case of `COc1ccccc1CNC(=O)c1cc2c(=O)[nH]c3ccccc3c2n1C`, the CPE inhibition is 16.5% (inactive).
The figure for `Cc1cc(NC(=O)CCC(=O)N(CC(=O)NCC2CCCO2)c2cccc(F)c2)no1` (centres undefined) is 0.87% (inactive).
The figure for `CC(=O)NC1(C(F)(F)F)C(=O)Nc2c1c(=O)[nH]c(=O)n2-c1ccccc1` (centres undefined) is -0.08% (inactive); for `CCCCCCC(=O)N1CCC(c2nc3c(nnn3Cc3ccccc3Cl)c(=O)[nH]2)CC1` it is -3.63% (inactive); for `Cc1ccc(Nc2ccc(S(=O)(=O)N3CCOCC3)cc2[N+](=O)[O-])cc1C` it is 7.23% (inactive).
The figure for `CC1=Nc2cc(C(=O)N3CCCC3)ccc2Sc2ccc(C)cc21` is 3.72% (inactive); for `CC1=Nc2cc(C(=O)N3CCCCC3)ccc2Sc2ccc(C)cc21` it is 4.9% (inactive).
Turning to `COc1ccc(N2CCN(c3nc(C)c(C)c(=O)[nH]3)CC2)cc1`, the CPE inhibition is 1.02% (inactive).
In the case of `COCCOc1cc(NC(=O)CS(=O)CC(=O)N(C)C)c(Cl)cc1Cl` (centres undefined), the CPE inhibition was 1.9% (inactive).
Consider `O=C(Nc1ccc(Nc2ccccc2)cc1)C1CC1`, for which the CPE inhibition is 0.83% (inactive).
With `O=C(Nc1ccccc1)c1ccc(NC(=O)C2CC2)cc1`, the CPE inhibition was 2.88% (inactive).
The same measure for `CNC(=O)CO/N=C/c1ccc(N(C)C)cc1`: 2.24% (inactive).
On to `COc1ccc2cc(CN(Cc3cccnc3)S(=O)(=O)c3ccccc3)c(=O)[nH]c2c1`, for which the CPE inhibition was 5.1% (inactive).
Consider `CCCNC(=O)c1cc(S(=O)(=O)N2CCCCC2)ccc1N1CCOCC1`, for which the CPE inhibition is -0.63% (inactive).
On to `CCn1c(-c2nonc2NC(=O)c2ccccc2)nc2ccccc21`, for which the CPE inhibition is -1.62% (inactive).
Regarding `CCC(=O)Nc1nonc1-c1nc2ccccc2n1CC(C)C`, the CPE inhibition is 4.88% (inactive).
In the case of `CC(C)NC(=O)CSc1ccccc1C(=O)NNC(=O)Cn1ccc(C(F)(F)F)n1`, the CPE inhibition was -1.83% (inactive).
The same measure for `CCOc1ccc(C(C)=O)cc1CN1C(=O)NC2(CCCCCC2)C1=O`: -0.88% (inactive); for `CCOC(=O)c1nn(-c2ccccc2)c(=O)cc1OCC(=O)Nc1cc(C)ccc1OC`: 0.86% (inactive); for `O=C(NCc1cccs1)C1CCN(C(=O)NCc2ccccc2)CC1`: 0.51% (inactive).
For the compound `CCN1C(=O)/C(=C2/C(=O)N3c4c(cc(OC(C)=O)cc42)C(C)=CC3(C)C)SC1=S`, the CPE inhibition is 7.27% (inactive).
In the case of `COc1cc2c3c(c1)/C(=C1/SC(=S)NC1=O)C(=O)N3C(C)(C)C=C2C`, the CPE inhibition was 17.4% (inactive).
On to `Cc1ccc(OCCNC(=O)CCc2ccccc2)cc1C`, for which the CPE inhibition was -0.93% (inactive).
Turning to `CCc1nccn1S(=O)(=O)c1ccc2ccccc2c1`, the CPE inhibition is 1.31% (inactive).
Take `O=C(N/N=C/c1cccnc1)c1cc(C2CC2)nc2ccccc12`: the CPE inhibition is 1.57% (inactive).
For `Cc1cc(C)c2nc(SCC#N)cc(C)c2c1`, the CPE inhibition was 11.1% (inactive).
Turning to `C/C(N)=C(/C#N)C(=O)CSc1cc(C)c2ccccc2n1`, the CPE inhibition is 12.3% (inactive).
Regarding `CC(C)S(=O)(=O)CC(=O)c1ccc(Cl)cc1`, the CPE inhibition is 1.72% (inactive).
In the case of `O=C(Cn1c2ccccc2c2nc3n(c(=O)c21)CCS3)Nc1ccccc1`, the CPE inhibition was 0.68% (inactive).
Turning to `Cc1ccc(C(=O)Nc2ccc3c(c2)C(=O)NC3=O)cc1`, the CPE inhibition is 3.34% (inactive).
The figure for `COc1cc(OC)cc(-c2nnc(SCc3c(F)cccc3Cl)o2)c1` is 9.5% (inactive); for `COc1cc(-c2nnc(SCc3ccccc3Cl)o2)cc(OC)c1OC` it is 10.5% (inactive).
